{
  "source": "the supplement of paper PMC11732987",
  "about": "“Enantioselective OTUD7B fragment discovery through chemoproteomics screening and high-throughput optimisation” (Communications Chemistry, 2025)",
  "assay_in_all_cases": "log2 ratio of Biotin-Ahx-Ub-VS probe labelling (fragment/DMSO); higher = less target engagement (more negative = stronger competition), active = hit call of the paper (q ≤ 0.05, log2 ratio ≤ -1)",
  "conditions_in_all_cases": "compound concentration: 200 uM; treatment time: 3 h",
  "key": {"[1]": {"molecular_target": "USP34 (UniProt Q70CQ2)", "sequence (Q70CQ2 whole entry, the tested form may be a part)": "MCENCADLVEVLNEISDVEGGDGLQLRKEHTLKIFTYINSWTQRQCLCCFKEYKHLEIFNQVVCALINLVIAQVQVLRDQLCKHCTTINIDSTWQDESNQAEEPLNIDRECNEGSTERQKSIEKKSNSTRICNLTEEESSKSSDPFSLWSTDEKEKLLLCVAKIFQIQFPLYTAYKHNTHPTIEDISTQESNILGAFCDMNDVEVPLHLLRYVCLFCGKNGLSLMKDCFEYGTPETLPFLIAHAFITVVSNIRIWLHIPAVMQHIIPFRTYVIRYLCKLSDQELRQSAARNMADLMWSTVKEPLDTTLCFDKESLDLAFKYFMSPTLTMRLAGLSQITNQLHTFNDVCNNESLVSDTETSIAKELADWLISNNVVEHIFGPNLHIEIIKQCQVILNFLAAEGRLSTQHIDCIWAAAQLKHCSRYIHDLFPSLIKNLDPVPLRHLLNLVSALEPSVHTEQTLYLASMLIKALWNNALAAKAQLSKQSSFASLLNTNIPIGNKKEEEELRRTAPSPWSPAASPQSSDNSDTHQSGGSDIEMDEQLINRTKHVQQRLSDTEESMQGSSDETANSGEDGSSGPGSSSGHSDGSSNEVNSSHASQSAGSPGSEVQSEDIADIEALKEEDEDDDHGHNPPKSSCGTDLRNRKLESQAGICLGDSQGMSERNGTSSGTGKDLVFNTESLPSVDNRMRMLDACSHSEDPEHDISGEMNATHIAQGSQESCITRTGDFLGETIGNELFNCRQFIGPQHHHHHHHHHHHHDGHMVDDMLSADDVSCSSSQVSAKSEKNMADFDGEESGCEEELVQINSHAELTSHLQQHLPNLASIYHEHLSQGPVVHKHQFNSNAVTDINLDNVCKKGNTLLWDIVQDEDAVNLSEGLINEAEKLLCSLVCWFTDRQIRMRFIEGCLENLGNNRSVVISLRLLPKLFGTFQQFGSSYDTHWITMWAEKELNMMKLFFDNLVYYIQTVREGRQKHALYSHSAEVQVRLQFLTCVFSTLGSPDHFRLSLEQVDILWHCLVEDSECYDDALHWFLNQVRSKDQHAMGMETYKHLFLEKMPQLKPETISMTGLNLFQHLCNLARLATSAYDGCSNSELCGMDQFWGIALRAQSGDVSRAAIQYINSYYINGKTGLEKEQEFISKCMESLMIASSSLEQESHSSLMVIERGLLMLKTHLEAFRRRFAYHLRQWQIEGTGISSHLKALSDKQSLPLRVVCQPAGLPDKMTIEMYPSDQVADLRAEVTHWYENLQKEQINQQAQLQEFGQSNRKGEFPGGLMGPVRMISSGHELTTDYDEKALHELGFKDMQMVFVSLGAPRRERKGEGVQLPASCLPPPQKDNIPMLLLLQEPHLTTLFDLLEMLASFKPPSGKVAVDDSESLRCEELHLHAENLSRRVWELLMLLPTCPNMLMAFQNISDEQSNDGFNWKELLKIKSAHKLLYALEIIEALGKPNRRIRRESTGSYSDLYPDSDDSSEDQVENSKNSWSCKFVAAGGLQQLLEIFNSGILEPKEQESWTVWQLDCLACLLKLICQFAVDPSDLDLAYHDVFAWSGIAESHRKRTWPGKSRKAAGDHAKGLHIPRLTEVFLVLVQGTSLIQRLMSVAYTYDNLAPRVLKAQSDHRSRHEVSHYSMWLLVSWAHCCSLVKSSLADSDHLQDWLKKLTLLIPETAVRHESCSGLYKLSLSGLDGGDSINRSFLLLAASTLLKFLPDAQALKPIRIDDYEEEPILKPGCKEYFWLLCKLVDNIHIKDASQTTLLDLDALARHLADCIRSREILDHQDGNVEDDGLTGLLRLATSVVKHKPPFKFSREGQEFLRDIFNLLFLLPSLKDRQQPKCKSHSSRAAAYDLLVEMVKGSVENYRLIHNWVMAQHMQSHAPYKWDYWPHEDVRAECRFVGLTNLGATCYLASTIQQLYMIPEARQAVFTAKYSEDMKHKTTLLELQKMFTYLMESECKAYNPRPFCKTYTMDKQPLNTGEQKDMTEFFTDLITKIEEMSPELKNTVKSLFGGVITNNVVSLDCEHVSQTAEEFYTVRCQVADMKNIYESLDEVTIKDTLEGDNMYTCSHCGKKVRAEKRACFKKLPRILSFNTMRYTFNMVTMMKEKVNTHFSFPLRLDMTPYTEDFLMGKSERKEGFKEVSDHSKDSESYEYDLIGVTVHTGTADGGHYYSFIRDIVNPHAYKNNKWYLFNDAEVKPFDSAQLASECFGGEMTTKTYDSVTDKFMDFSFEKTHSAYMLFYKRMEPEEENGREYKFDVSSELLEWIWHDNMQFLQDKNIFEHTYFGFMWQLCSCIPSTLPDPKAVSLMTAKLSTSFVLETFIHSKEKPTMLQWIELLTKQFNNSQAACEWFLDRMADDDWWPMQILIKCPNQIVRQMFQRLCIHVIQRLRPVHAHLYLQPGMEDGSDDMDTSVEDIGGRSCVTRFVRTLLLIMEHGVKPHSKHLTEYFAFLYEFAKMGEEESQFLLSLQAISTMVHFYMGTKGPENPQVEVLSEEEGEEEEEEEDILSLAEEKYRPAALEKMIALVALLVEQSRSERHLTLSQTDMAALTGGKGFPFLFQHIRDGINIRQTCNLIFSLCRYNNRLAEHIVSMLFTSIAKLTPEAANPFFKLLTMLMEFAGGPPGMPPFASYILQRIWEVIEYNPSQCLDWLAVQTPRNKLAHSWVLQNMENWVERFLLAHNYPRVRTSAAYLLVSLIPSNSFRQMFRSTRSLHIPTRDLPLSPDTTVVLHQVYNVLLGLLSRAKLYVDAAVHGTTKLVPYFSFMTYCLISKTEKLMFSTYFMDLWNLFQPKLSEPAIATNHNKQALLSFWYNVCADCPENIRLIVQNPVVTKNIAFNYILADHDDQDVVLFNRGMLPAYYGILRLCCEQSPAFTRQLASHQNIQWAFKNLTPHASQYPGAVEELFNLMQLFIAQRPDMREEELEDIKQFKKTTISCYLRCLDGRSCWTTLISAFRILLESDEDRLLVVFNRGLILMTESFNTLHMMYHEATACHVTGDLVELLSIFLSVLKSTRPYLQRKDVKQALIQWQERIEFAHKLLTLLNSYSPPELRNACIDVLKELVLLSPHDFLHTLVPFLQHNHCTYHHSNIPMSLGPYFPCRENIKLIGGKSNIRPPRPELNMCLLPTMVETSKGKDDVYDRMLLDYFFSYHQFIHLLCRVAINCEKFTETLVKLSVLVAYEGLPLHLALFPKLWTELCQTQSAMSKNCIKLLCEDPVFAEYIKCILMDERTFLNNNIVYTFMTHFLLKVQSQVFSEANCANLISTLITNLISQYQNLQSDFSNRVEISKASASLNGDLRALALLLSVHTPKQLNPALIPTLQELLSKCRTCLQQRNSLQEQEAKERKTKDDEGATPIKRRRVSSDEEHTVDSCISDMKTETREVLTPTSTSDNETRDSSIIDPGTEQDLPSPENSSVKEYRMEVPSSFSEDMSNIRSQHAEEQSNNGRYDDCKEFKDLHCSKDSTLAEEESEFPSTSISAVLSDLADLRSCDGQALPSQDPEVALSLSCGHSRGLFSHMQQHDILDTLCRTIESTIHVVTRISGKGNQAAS", "how_it_was_run": "(§1)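 Triplicate samples of HEK293T lysate, 495 µg each, received fragment at 200 µM or vehicle for 3 h, followed by Biotin-Ahx-Ub-VS (0.5 µM final) for 1 h. After NeutrAvidin enrichment of labelled DUBs and LysC/trypsin digestion, peptides were run by diaPASEF LC-MS/MS. The values are average log2 fragment/vehicle ratios from global-median-normalised Spectronaut label-free quantities, tested by unpaired t-test on proteins having ≥2 unique peptides.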"}, "[2]": {"molecular_target": "T1, USP36 (UniProt Q9P275)", "T1 sequence (whole entry)": "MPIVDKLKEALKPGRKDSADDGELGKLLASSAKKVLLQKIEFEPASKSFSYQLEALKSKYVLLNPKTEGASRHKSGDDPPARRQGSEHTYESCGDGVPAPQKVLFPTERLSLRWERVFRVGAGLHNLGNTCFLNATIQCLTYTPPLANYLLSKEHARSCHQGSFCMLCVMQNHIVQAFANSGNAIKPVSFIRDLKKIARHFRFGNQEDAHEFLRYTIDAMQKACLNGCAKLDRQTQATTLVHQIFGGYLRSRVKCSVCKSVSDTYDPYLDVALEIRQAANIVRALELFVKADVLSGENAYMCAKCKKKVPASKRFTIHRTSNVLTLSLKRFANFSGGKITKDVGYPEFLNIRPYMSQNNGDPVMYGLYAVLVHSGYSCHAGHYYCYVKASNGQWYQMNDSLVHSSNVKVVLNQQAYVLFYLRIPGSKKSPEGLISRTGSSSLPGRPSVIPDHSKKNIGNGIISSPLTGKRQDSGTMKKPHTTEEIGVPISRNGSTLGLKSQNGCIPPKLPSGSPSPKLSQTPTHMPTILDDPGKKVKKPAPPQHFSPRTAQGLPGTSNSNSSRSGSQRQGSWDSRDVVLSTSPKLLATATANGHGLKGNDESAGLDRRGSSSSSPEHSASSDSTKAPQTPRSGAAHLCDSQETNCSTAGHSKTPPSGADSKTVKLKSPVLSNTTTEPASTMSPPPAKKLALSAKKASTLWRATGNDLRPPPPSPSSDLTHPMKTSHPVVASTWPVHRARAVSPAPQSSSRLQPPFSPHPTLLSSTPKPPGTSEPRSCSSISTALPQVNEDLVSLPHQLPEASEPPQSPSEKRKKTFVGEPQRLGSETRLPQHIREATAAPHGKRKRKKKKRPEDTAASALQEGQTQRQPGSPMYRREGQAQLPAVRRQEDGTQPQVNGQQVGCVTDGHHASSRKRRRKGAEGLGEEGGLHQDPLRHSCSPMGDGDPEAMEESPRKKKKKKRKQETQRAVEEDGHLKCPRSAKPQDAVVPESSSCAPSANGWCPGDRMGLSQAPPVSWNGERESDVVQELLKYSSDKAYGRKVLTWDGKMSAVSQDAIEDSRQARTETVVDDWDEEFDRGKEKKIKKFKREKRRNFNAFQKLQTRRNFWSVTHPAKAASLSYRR", "how_it_was_run": "as §1"}, "[3]": {"molecular_target": "T2, USP38 (UniProt Q8NB14)", "T2 sequence (whole entry)": "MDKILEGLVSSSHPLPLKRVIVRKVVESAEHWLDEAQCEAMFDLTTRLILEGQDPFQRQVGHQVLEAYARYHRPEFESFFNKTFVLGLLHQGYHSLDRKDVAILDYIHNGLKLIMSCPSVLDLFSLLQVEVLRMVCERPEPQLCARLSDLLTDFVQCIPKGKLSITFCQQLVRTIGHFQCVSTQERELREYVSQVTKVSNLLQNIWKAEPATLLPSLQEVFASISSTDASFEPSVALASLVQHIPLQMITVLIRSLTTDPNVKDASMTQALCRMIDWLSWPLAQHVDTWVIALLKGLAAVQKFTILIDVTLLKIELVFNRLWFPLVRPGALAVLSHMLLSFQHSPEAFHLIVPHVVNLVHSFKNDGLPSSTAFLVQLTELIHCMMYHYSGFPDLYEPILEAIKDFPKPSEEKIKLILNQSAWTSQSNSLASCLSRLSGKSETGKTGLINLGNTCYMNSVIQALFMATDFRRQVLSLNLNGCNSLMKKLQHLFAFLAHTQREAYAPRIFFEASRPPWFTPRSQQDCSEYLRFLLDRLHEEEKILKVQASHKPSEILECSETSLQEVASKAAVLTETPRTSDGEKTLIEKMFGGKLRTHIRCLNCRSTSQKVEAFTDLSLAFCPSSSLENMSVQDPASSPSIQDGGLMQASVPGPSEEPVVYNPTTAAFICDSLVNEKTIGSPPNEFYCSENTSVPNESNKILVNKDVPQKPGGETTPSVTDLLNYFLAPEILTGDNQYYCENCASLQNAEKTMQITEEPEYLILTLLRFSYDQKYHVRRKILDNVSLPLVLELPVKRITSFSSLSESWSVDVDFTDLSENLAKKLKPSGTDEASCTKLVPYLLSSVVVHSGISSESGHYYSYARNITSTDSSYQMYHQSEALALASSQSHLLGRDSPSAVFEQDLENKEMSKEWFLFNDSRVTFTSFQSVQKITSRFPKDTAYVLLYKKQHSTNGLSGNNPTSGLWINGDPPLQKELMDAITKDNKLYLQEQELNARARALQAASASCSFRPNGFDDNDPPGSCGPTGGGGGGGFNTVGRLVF", "how_it_was_run": "as §1"}, "[4]": {"molecular_target": "T3, USP39 (UniProt Q53GS9)", "T3 sequence (whole entry)": "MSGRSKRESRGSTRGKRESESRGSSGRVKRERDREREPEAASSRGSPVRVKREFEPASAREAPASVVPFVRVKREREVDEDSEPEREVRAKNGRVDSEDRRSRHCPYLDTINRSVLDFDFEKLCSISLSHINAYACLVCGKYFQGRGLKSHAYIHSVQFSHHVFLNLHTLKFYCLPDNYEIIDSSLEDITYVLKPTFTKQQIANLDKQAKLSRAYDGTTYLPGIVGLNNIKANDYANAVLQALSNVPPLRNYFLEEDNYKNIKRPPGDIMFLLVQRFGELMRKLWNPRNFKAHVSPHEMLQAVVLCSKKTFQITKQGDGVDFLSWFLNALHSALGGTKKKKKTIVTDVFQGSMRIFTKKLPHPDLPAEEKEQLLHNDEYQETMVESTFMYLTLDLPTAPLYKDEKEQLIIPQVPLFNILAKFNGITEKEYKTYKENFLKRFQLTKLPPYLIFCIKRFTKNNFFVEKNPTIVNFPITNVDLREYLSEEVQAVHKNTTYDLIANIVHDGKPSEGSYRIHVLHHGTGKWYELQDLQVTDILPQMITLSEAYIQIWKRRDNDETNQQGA", "how_it_was_run": "as §1"}, "[5]": {"molecular_target": "T4, USP4 (UniProt Q13107)", "T4 sequence (whole entry)": "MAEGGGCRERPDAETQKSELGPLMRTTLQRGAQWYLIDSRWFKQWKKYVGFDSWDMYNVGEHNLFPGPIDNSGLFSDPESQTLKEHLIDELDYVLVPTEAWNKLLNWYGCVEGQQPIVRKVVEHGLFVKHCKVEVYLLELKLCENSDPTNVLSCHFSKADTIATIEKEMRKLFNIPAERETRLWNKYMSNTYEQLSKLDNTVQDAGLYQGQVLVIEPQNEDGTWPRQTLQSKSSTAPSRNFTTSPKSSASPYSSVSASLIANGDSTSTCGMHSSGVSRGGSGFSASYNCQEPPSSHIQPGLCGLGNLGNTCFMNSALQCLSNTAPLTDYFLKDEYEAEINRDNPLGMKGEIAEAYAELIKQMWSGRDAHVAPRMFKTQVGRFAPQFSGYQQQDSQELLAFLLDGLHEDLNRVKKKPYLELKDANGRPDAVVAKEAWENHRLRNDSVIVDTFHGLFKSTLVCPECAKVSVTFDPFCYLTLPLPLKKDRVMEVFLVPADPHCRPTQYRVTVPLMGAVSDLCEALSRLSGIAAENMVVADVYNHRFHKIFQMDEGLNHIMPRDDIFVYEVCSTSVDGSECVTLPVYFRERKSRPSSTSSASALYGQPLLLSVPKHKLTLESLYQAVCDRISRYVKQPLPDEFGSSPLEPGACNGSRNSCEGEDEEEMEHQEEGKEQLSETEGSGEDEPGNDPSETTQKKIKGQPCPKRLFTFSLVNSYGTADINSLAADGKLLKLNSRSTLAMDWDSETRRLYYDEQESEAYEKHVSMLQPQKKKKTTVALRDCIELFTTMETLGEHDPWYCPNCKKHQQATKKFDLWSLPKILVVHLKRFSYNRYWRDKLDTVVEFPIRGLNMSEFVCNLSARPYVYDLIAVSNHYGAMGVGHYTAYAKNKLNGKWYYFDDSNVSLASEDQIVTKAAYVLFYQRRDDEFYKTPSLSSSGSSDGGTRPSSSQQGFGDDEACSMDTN", "how_it_was_run": "as §1"}},
  "note": "Values without a mark were called inactive.",
  "data": [
    {"smiles": "O=C(CCl)N1CCN(C(=O)N2CCCCC2)CC1", "values": [
      {"measurement": "log2 ratio of Biotin-Ahx-Ub-VS probe labelling", "setting": "[1]", "result": -0.512},
      {"measurement": "log2 ratio of Biotin-Ahx-Ub-VS probe labelling", "setting": "[2]", "result": -0.269},
      {"measurement": "log2 ratio of Biotin-Ahx-Ub-VS probe labelling", "setting": "[3]", "result": "-1.04 (active)"},
      {"measurement": "log2 ratio of Biotin-Ahx-Ub-VS probe labelling", "setting": "[4]", "result": -0.223},
      {"measurement": "log2 ratio of Biotin-Ahx-Ub-VS probe labelling", "setting": "[5]", "result": "-1.05 (active)"}
    ]}
  ]
}
